Test results: PubChem BioAssay (NCI)
The panel holds about 83,000 compounds, 20% with a hit somewhere; the sample as a whole holds those more often.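 Compound tested at a single concentration for 48 hours in 96-well plates; a percent growth value below 10 was scored as active.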 The source made the active and inactive calls.

Legend:
Assay in all cases: NCI-60 one-dose screen, 48 h (100 = growth as untreated, 0 = no growth, -100 = all killed)
DU-145 prostate = settings: 10 µM unless noted
K-562 leukemia = settings: 10 µM unless noted
MALME-3M melanoma = settings: 10 µM unless noted
RXF 393 renal = settings: 10 µM unless noted
SF-295 CNS = settings: 10 µM unless noted
UACC-257 melanoma = settings: 10 µM unless noted
M14 melanoma = settings: 10 µM unless noted
SK-MEL-5 melanoma = settings: 10 µM unless noted
LOX IMVI melanoma = settings: 10 µM unless noted
SK-MEL-2 melanoma = settings: 10 µM unless noted
HL-60(TB) leukemia = settings: 10 µM unless noted
CCRF-CEM leukemia = settings: 10 µM unless noted
SR leukemia = settings: 10 µM
OVCAR-4 ovarian = settings: 10 µM unless noted
IGROV1 ovarian = settings: 10 µM
OVCAR-3 ovarian = settings: 10 µM unless noted
BT-549 breast = settings: 10 µM
HCC-2998 colon = settings: 10 µM unless noted
A498 renal = settings: 10 µM unless noted
UACC-62 melanoma = settings: 10 µM unless noted

Measured: growth

N#C[Se]CCCNS(=O)(=O)C1CC2C=CC1C2 (configuration not stated)
inactive: CCRF-CEM leukemia 17.4% | OVCAR-4 ovarian 10%
active: DU-145 prostate -68% | K-562 leukemia 5.87% | MALME-3M melanoma -55.5% | RXF 393 renal -90% | SF-295 CNS -80.7% | UACC-257 melanoma -55.3% | M14 melanoma -47.9% | SK-MEL-5 melanoma -70.8% | LOX IMVI melanoma -76.8% | SK-MEL-2 melanoma -24.4% | HL-60(TB) leukemia -41.1% | SR leukemia 7.66% | IGROV1 ovarian -52.5% | OVCAR-3 ovarian -63.6% | BT-549 breast -71.3% | HCC-2998 colon 4.61%

CCC(C)/C=C(C)/C=C/C(=O)c1c(O)c(-c2ccc(O)cc2)c[nH]c1=O (configuration not stated)
inactive: DU-145 prostate 24.8% | K-562 leukemia 39.2% | MALME-3M melanoma 75% | RXF 393 renal 52.3% | SF-295 CNS 57.5% | UACC-257 melanoma 55.8% | M14 melanoma 79.1% | SK-MEL-5 melanoma 63.4% | LOX IMVI melanoma 40.2% | SK-MEL-2 melanoma 89.1% | A498 renal 47.6% | HL-60(TB) leukemia 36% | CCRF-CEM leukemia 16.2% | SR leukemia 13% | IGROV1 ovarian 40.7% | OVCAR-3 ovarian 40.7% | BT-549 breast 38.3% | HCC-2998 colon 47.5%

CC1(C)N=C(N)N=C(N)N1c1ccc(CCC(=O)Nc2cccc(S(=O)(=O)F)c2)cc1
active: MALME-3M melanoma -7.62%
inactive: DU-145 prostate 72.1% | K-562 leukemia 26.2% | RXF 393 renal 64.7% | SF-295 CNS 89.6% | UACC-257 melanoma 73.3% | M14 melanoma 69.8% | SK-MEL-5 melanoma 32.9% | UACC-62 melanoma 45.3% | LOX IMVI melanoma 23.5% | SK-MEL-2 melanoma 102% | HL-60(TB) leukemia 47.6% | SR leukemia 35.6% | IGROV1 ovarian 39.4% | BT-549 breast 84.9% | HCC-2998 colon 67.5%

ClCCN(CCCl)c1nc(Cl)c(C2CC(c3ccccc3)=NN2c2ccccc2)s1 (configuration not stated)
inactive: DU-145 prostate 99.7% | K-562 leukemia 68.3% | MALME-3M melanoma 113% | RXF 393 renal 94.2% | SF-295 CNS 98.6% | UACC-257 melanoma 85.8% | M14 melanoma 92.4% | SK-MEL-5 melanoma 89.1% | UACC-62 melanoma 60.9% | LOX IMVI melanoma 85.3% | SK-MEL-2 melanoma 93.9% | A498 renal 103% | HL-60(TB) leukemia 101% | CCRF-CEM leukemia 88.9% | SR leukemia 88.4% | OVCAR-4 ovarian 87.1% | IGROV1 ovarian 107% | BT-549 breast 99.3% | HCC-2998 colon 110%

O=c1cc[nH]c(=O)o1
inactive: DU-145 prostate 104% | K-562 leukemia 105% | MALME-3M melanoma 95.2% | RXF 393 renal 114% | SF-295 CNS 101% | M14 melanoma 103% | SK-MEL-5 melanoma 105% | UACC-62 melanoma 99.4% | LOX IMVI melanoma 97.9% | SK-MEL-2 melanoma 93.3% | A498 renal 114% | HL-60(TB) leukemia 80.2% | SR leukemia 94.7% | OVCAR-4 ovarian 104% | IGROV1 ovarian 104% | OVCAR-3 ovarian 107% | BT-549 breast 102% | HCC-2998 colon 116%

CO[C@@H](c1ccccc1Cl)[C@H](C)OC(N)=O
inactive: DU-145 prostate 106% | K-562 leukemia 104% | MALME-3M melanoma 93.5% | RXF 393 renal 113% | SF-295 CNS 95.8% | UACC-257 melanoma 91.7% | M14 melanoma 89.9% | SK-MEL-5 melanoma 98.7% | UACC-62 melanoma 93.1% | LOX IMVI melanoma 98.1% | SK-MEL-2 melanoma 107% | A498 renal 96.3% | HL-60(TB) leukemia 106% | CCRF-CEM leukemia 82.6% | SR leukemia 111% | OVCAR-4 ovarian 112% | IGROV1 ovarian 102% | OVCAR-3 ovarian 111% | BT-549 breast 97.2% | HCC-2998 colon 91.5%

C[C@]12CC[C@H]3[C@@H](C[C@@H]4N=C(c5ccc(O)cc5)S[C@@]45C[C@H](O)CC[C@]35C)[C@@H]1CC[C@@H]2O
inactive: DU-145 prostate 63.8% | K-562 leukemia 13.9% | MALME-3M melanoma 72.4% | UACC-257 melanoma 66.2% | M14 melanoma 60.5% | SK-MEL-5 melanoma 72% | LOX IMVI melanoma 25.4% | SK-MEL-2 melanoma 44.9% | A498 renal 49.4% | HL-60(TB) leukemia 22.7% | CCRF-CEM leukemia 13.1% | OVCAR-4 ovarian 81.8% | IGROV1 ovarian 80.7% | OVCAR-3 ovarian 38.6% | BT-549 breast 59.3% | HCC-2998 colon 95.3%
active: RXF 393 renal -46.3% | SF-295 CNS -36.2% | SR leukemia 5.95%

O=C(CI)Nc1ccc(Br)cc1
active: K-562 leukemia -41.1% | MALME-3M melanoma -65% | LOX IMVI melanoma -78.6% | CCRF-CEM leukemia -31.7% | SR leukemia -53% | IGROV1 ovarian -55.2% | OVCAR-3 ovarian -78.7%
inactive: DU-145 prostate 23.3% | RXF 393 renal 26.5% | SF-295 CNS 98.2% | UACC-257 melanoma 92.9% | M14 melanoma 14.1% | SK-MEL-5 melanoma 62.6% | UACC-62 melanoma 79.2% | SK-MEL-2 melanoma 76.4% | A498 renal 142% | HL-60(TB) leukemia 69.6% | OVCAR-4 ovarian 27.4% | HCC-2998 colon 102%

O=CN1N=C(c2ccc3c(c2)OCO3)CC1c1sc(N(CCCl)CCCl)nc1Cl (configuration not stated)
inactive: DU-145 prostate 107% | K-562 leukemia 85.4% | MALME-3M melanoma 106% | RXF 393 renal 109% | SF-295 CNS 104% | UACC-257 melanoma 84.4% | M14 melanoma 102% | SK-MEL-5 melanoma 101% | UACC-62 melanoma 77.5% | LOX IMVI melanoma 100% | SK-MEL-2 melanoma 92.9% | A498 renal 97.7% | HL-60(TB) leukemia 88.6% | CCRF-CEM leukemia 92.1% | SR leukemia 87.6% | OVCAR-4 ovarian 100% | IGROV1 ovarian 93.2% | OVCAR-3 ovarian 95.5% | BT-549 breast 94.7% | HCC-2998 colon 106%
